# Assay results published in PubChem BioAssay.
# Activity calls are given as the source filed them. Unless noted, the rule behind the calls is not given here.
# How the values were obtained:
# [1] = A549 cell viability effects, profiling panel, calcein-AM fluorescence, 48 h, basal (AID 1162); conditions: higher = more signal; note: test concentration not given here
# [2] = adipocyte viability effects, profiling panel, cell-based, 3T3-L1 adipocytes, calcein-AM fluorescence, 48 h, basal (AID 1163); conditions: 3T3-L1 adipocytes viability, higher = more signal; note: test concentration not given here
# [3] = HepG2 cell viability effects, profiling panel, calcein-AM fluorescence, 48 h, basal (AID 1164); conditions: higher = more signal; note: test concentration not given here
# [4] = MM1S cell viability effects, profiling panel, calcein-AM fluorescence, 48 h, basal (AID 1165); conditions: higher = more signal;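 note: viability of MM1S multiple myeloma cells under basal unstimulated conditions; test concentration not given here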
# [5] = basal RPMI8226 viability, no added stimulus, profiling panel, cell-based, calcein-AM fluorescence, 48 h, PK04 Diversity Set (AID 1166); conditions: RPMI8226 myeloma viability, higher = more signal;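 note: cells grown under basal conditions without added stimulus; test concentration not given here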
# [6] = basal HepG2 mitochondrial membrane potential changes, profiling panel, cell-based, JC-1 fluorescence, 24 h, 100 nL compound (AID 1167); conditions: higher = more signal; note: test concentration not given here
# [7] = basal 3T3-L1 adipocyte mitochondrial potential changes, profiling panel, cell-based, JC-1 fluorescence, 3T3-L1 adipocytes, 24 h, 100 nL compound (AID 1168); conditions: JC-1 mitochondrial fluorescence, higher = more signal, called active from +8 up or from −8 down; note: test concentration not given here
# [8] = basal RPMI8226 mitochondrial membrane potential changes, profiling panel, cell-based, JC-1 fluorescence, 24 h, 100 nL compound (AID 1169); conditions: RPMI8226 myeloma, JC-1 mitochondrial potential fluorescence, higher = more signal; note: test concentration not given here
# [9] = basal MM1S mitochondrial membrane potential changes, profiling panel, cell-based, JC-1 fluorescence, 24 h, 100 nL compound (AID 1170); conditions: higher = more signal; note: test concentration not given here
# [10] = A549 lung cancer cell viability effects, profiling panel, resazurin fluorescence, 24 h, PK04 Diversity Set (AID 1171); conditions: higher = more signal, called active from +8 up or from −8 down; note: test concentration not given here
# [11] = HepG2 liver cancer cell viability effects, profiling panel, resazurin fluorescence, 24 h, PK04 Diversity Set (AID 1172); conditions: higher = more signal; note: test concentration not given here
# [12] = basal S. cerevisiae growth modulation, no modifier, primary screen, OD600, strain BY4716, 24 h, basal condition (AID 1173); conditions: OD600, 24 h, higher = more signal, called active from +8 up or from −8 down
# [13] = MM1S myeloma cell viability, profiling panel, resazurin fluorescence, basal, 24 h, PK04 Diversity Set (AID 1174); conditions: higher = more signal, called active from +8 up or from −8 down;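 note: MM1S multiple myeloma cell line; test concentration not given here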
# [14] = target: Dihydroorotate dehydrogenase (quinone), mitochondrial (Plasmodium falciparum (isolate 3D7)) (UniProt Q08210); assay: PfDHODH enzyme inhibitors, primary screen, biochemical, C-terminal His tag, absorbance 600 nm (AID 1175); conditions: DCIP absorbance 600 nm, higher = more signal, called active from +8 up or from −8 down;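 note: recombinant parasite enzyme with a five histidine tag at its C terminus; test concentration not given here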
# [15] = P. aeruginosa biofilm formation inhibitors, primary screen, strain PAO1, LB-PBS medium, absorbance 600 nm (AID 1176); note: test concentration not given here; conditions: P. aeruginosa PAO1 growth/biofilm, A600, 12 h; higher = more signal
# [16] = S. cerevisiae RM11-1a growth modifiers, primary screen, strain RM11-1a, OD600, basal, 24 h (AID 1177); conditions: OD600, 24 h, higher = more signal, called active from +8 up or from −8 down;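 note: cultures grown under basal conditions with no added stressor; test concentration not given here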
# [17] = E. coli acrAB mutant growth effects, primary screen, E. coli filamentation inducers, strain DRC39, OD650, 24 h (AID 1178); conditions: higher = more signal, called active from +8 up or from −8 down;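 note: growth measured as culture turbidity by optical density at 650 nm; test concentration not given here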
# [18] = E. coli acrAB mutant growth effects, primary screen, E. coli filamentation inducers, strain DRC39, OD650, 48 h (AID 1179);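 note: screen aims at cell division blockers that make cells filament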; conditions: E. coli DRC39 delta-acrAB growth, higher = more signal, called active from +8 up or from −8 down
# [19] = RPMI8226 myeloma cell viability, profiling panel, resazurin fluorescence, basal, 24 h, PK04 Diversity Set (AID 1180); conditions: higher = more signal;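 note: RPMI8826 multiple myeloma cell line at 5000 cells per well; test concentration not given here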
# [20] = target: E3 ubiquitin-protein ligase XIAP (Homo sapiens) (UniProt P98170); assay: XIAP binders, primary screen, biophysical, small-molecule microarray, fluorescence 635 nm (AID 1181); conditions: small-molecule microarray binding, higher = more signal;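 note: score merges 667 nm emission and signal to noise over triplicate slides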
# Sequence of E3 ubiquitin-protein ligase XIAP (Homo sapiens) (P98170 whole entry, looked up): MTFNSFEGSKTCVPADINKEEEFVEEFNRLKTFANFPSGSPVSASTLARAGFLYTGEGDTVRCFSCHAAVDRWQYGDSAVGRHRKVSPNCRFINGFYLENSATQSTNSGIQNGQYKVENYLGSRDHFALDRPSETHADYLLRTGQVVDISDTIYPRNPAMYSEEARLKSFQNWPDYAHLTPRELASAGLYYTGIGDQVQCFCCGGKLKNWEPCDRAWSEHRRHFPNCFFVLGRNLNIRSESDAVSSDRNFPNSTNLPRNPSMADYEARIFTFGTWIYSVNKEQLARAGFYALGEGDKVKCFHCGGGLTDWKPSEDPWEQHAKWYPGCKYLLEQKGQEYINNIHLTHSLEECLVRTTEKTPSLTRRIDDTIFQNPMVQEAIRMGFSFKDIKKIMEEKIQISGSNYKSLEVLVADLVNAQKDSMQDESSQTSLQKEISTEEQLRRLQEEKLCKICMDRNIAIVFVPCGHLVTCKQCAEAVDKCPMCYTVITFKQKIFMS
# Sequence of Dihydroorotate dehydrogenase (quinone), mitochondrial (Plasmodium falciparum (isolate 3D7)) (Q08210 whole entry, looked up): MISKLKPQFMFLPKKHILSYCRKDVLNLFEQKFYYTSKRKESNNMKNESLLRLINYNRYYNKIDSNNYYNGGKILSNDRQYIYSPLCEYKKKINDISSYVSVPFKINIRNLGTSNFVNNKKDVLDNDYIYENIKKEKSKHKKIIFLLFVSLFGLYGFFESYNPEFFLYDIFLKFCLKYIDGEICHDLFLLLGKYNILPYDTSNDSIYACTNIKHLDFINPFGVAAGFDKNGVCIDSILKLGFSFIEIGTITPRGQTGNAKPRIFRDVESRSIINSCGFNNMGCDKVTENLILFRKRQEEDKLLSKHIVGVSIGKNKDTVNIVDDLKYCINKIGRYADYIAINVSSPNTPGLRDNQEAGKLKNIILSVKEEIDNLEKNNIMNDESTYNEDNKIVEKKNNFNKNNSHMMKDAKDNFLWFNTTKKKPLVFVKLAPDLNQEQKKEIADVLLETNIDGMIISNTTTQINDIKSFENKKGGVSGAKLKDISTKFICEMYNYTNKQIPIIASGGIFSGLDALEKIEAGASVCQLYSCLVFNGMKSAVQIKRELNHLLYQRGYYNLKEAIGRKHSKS
Structure (SMILES),z-score [1],z-score [2],z-score [3],z-score [4],z-score [5],z-score [6],z-score [7],z-score [8],z-score [9],z-score [10],z-score [11],z-score [12],z-score [13],composite z-score [14],z-score [15],z-score [16],z-score [17],z-score [18],z-score [19],composite z-score [20]
Cc1ccc(S[C@]2(C(=O)NC3CC3)CC(=O)N(Cc3ccccc3)[C@@H]2c2ccc(CO)cc2I)cc1,2.11,0.388,0.935,-1.99,-2.06,1.55,0.679 (inactive),-0.525,-1.26,0.618 (inactive),0.417,-3.23 (inactive),-2.45 (inactive),-1.47 (inactive),0.751 (inactive),-1.46 (inactive),0.714 (inactive),0.753 (inactive),-1.71,-0.252
CCC(CC)C(O)C1C=CC2C(=O)NC(=O)C2N1Nc1ccc(Cl)cc1Cl (stereo not given),-1.36,-0.326,-0.751,-1.38,-0.82,-2.18,-0.446 (inactive),-0.661,-0.246,-0.929 (inactive),-1.82,-3.65 (inactive),-1.46 (inactive),0.925 (inactive),1.26 (inactive),1.27 (inactive),-0.682 (inactive),-0.459 (inactive),-1.52,0.0187
C=C[C@@H](COC(=O)OC(C)(C)C)N(Cc1ccc(OC)cc1)S(=O)(=O)c1ccc(Br)cc1,1.39,0.332,-0.002,-3.08,-1.36,-0.997,-0.239 (inactive),-0.525,0.101,1.74 (inactive),0.163,0.119 (inactive),0.67 (inactive),-0.316 (inactive),-0.177 (inactive),0.378 (inactive),-0.807 (inactive),-0.667 (inactive),-0.918,0.1
C=CCOC(=O)[C@H]1[C@@H]2C(=O)O[C@@H](c3ccccc3)[C@@H](c3ccccc3)N2[C@@H](c2ccc(OCCOC(=O)[C@@H]3C[C@@H]4C(=O)N[C@@H](CC(C)C)C(=O)N4[C@@H]3c3ccc(O)cc3)cc2)[C@]12C(=O)Nc1ccccc12,-1.02,0.385,-0.529,-0.206,0.162,-1.89,0.0514 (inactive),-0.89,-0.836,0.414 (inactive),0.256,1.23 (inactive),-0.347 (inactive),-0.295 (inactive),2.94 (inactive),2.05 (inactive),-0.149 (inactive),-0.72 (inactive),0.169,-0.0559
O=C(c1ccccc1)N1Cc2ccccc2C[C@@]2(COC(c3ccc(OCCCO)cc3)=N2)C1=O,0.603,0.697,0.81,-0.516,0.0855,1.47,-0.768 (inactive),-0.676,0.392,2.08 (inactive),1.05,-0.264 (inactive),0.26 (inactive),0.574 (inactive),0.248 (inactive),2.02 (inactive),-0.0674 (inactive),-0.564 (inactive),0.263,-0.231
CC1CC/C=C\[C@H]2OC34C=CCN(Cc5ccccc5)C(=O)[C@H]3N(CCCO)C(=O)[C@@H]4C2C(=O)O1 (stereo not given in full),-0.0905,0.324,-0.0453,-0.142,0.197,0.0693,0.237 (inactive),-0.0499,1.68,-0.433 (inactive),-0.385,-0.739 (inactive),0.0639 (inactive),-0.311 (inactive),-0.0963 (inactive),-0.52 (inactive),1.02 (inactive),0.568 (inactive),0.44,-0.176
[N-]=[N+]=Nc1ccccc1[C@@H]1OC(c2ccc(OCCCO)cc2)=N[C@]1(Cc1ccccc1)C(=O)N1CCOCC1,-0.539,-1.63,-0.404,-3,-4.17,0.593,2.15 (inactive),-1.21,-1.09,-1.56 (inactive),-0.601,-0.294 (inactive),-1.6 (inactive),0.291 (inactive),-0.0279 (inactive),0.857 (inactive),0.266 (inactive),-0.412 (inactive),-1.58,-0.0062
CCCC#C[Si](O[C@H](CC)c1cn(Cc2cccc(Cl)c2)nn1)(C(C)C)C(C)C,1.19,-1.07,1.58,-1.07,-0.223,-0.742,-0.228 (inactive),-0.112,-0.916,0.158 (inactive),0.345,-12.9 (active),0.0454 (inactive),-0.345 (inactive),-0.0057 (inactive),0.61 (inactive),1.11 (inactive),0.775 (inactive),0.33,-0.0855
C=CCNC(=O)[C@H]1[C@@H]2C(=O)O[C@@H](c3ccccc3)[C@@H](c3ccccc3)N2[C@@H](c2ccccc2OCCO)[C@]12C(=O)Nc1ccc(C#CCC(C(=O)OC)C(=O)OC)cc12,0.246,-0.72,-0.845,-3.34,-4.63,-0.64,2.62 (inactive),-1.32,-2.23,0.545 (inactive),0.57,2.25 (inactive),-7.81 (inactive),-0.95 (inactive),2.07 (inactive),3.57 (inactive),0.284 (inactive),-0.303 (inactive),-7.24,-0.159
COc1ccccc1CN1C(=O)c2ccccc2[C@@H](C(=O)NC2CC2)[C@@H]1c1ccc(CO)cc1,1.44,-0.348,1.26,0.467,-0.376,2.33,0.171 (inactive),0.371,-0.0698,0.469 (inactive),0.103,-0.561 (inactive),0.84 (inactive),-0.245 (inactive),-0.342 (inactive),0.184 (inactive),0.421 (inactive),0.119 (inactive),0.407,-0.0085
CCOC(=O)C[C@H]1[C@H](OC(=O)c2ccc(C(=O)c3ccccc3)cc2)[C@@H](NC(=O)c2ccccc2)c2cc(OCCCO)ccc2N1C(=O)Cc1ccc(OC)cc1,1.21,-0.0981,0.316,-0.797,0.0179,1.95,0.591 (inactive),-0.696,-0.231,0.261 (inactive),0.844,0.0931 (inactive),0.399 (inactive),0.107 (inactive),0.62 (inactive),0.17 (inactive),0.722 (inactive),0.419 (inactive),0.702,-0.102
COc1ccc([Si](C)(C)[C@@H]2[C@@H](CC(=O)N3CCC[C@H]3CO)O[C@]3(C(=O)N(c4ccccc4)c4ccccc43)[C@H]2C)cc1,1.61,0.93,-0.259,-0.011,0.17,1.29,-0.181 (inactive),-0.277,-0.544,1.13 (inactive),0.733,-1.39 (inactive),0.315 (inactive),-1.27 (inactive),-0.106 (inactive),-1.2 (inactive),0.193 (inactive),0.258 (inactive),0.729,0.217
NC(=O)NCC#Cc1ccc2c(c1)[C@]1(C(=O)N2)[C@H](C(=O)Nc2nc3ccccc3s2)[C@H]2C(=O)O[C@H](c3ccccc3)[C@H](c3ccccc3)N2[C@@H]1c1ccccc1OCCO,-0.38,2.01,0.374,-0.513,-1.12,-3.23,2.92 (inactive),-0.517,-0.815,0.28 (inactive),0.446,0.32 (inactive),-0.784 (inactive),2.26 (inactive),1.6 (inactive),1.8 (inactive),-0.846 (inactive),-0.728 (inactive),-0.651,0.711
Cc1ccc(S[C@]2(C(=O)NCCCN(C)C)CC(=O)N(Cc3cc(C(F)(F)F)cc(C(F)(F)F)c3)[C@@H]2c2ccc(CO)cc2I)cc1,0.0371,-0.787,0.241,-2.19,-2,-0.547,0.669 (inactive),-0.442,-2.03,-0.335 (inactive),-0.274,-4.35 (inactive),-3.04 (inactive),-0.0868 (inactive),0.323 (inactive),-0.514 (inactive),0.392 (inactive),0.786 (inactive),-2.62,-0.0795
COC(=O)[C@@]1(Cc2ccc(OC)cc2)[C@H]2c3cc(C(=O)N4CCCC4)n(Cc4ccc(O)c(OC)c4)c3C[C@H]2CN1C(=O)c1ccccc1,-0.226,0.174,0.321,0.11,-0.243,2.27,-0.183 (inactive),-0.221,-0.933,-1.47 (inactive),-1.76,1.19 (inactive),-0.431 (inactive),0.191 (inactive),0.591 (inactive),0.609 (inactive),-0.446 (inactive),-0.0429 (inactive),-2.77,0.227
COCCOC(=O)N1C(=O)[C@@]2(c3ccccc31)[C@H](c1ccccc1OCCO)N1[C@H](c3ccccc3)[C@H](c3ccccc3)OC(=O)[C@H]1[C@@H]2C(=O)N1CCN(c2ncccn2)CC1,-0.588,-0.678,-0.478,-1.7,-0.949,0.323,0.665 (inactive),-0.929,-1.36,-1.05 (inactive),-0.0332,2.64 (inactive),-1.39 (inactive),-0.539 (inactive),3.61 (inactive),3.08 (inactive),-0.233 (inactive),0.176 (inactive),-0.862,-0.16
C#C[C@H](O[Si](C#Cc1ccc(Oc2ccccc2)cc1)(C(C)C)C(C)C)c1ccccc1,-2.21,-1.19,-1.48,-3.02,-4.16,-3.3,-0.805 (inactive),-0.836,-1.34,-1.3 (inactive),-1.03,-12.7 (active),-0.675 (inactive),-0.289 (inactive),0.702 (inactive),0.619 (inactive),-0.363 (inactive),-0.172 (inactive),-1.73,-0.132
COc1cc2c(cc1OC)CN(C(=O)[C@@H]1[C@H]3C(=O)O[C@H](c4ccccc4)[C@H](c4ccccc4)N3[C@H](c3ccc(O)cc3)[C@@]13C(=O)Nc1ccccc13)CC2,1.62,1.45,1.01,0.0197,-1.62,-0.574,0.382 (inactive),-1.08,-0.404,1.6 (inactive),-0.313,-0.128 (inactive),0.118 (inactive),-0.228 (inactive),0.614 (inactive),0.028 (inactive),1.07 (inactive),-0.4 (inactive),0.109,-0.201
